Values joined by “and” are separate entries in the source; they are usually repeats but may differ in a detail not shown here. Identical values can stand only once. Like-named read-outs stand apart in the source and are kept apart here.
What was measured:
CSNK1A1L = conditions: concentration: 1 μM, replicates: in singlicate; n = 1
CSNK1A1 = conditions: concentration: 1 μM, replicates: in singlicate; n = 1
CSNK1D = conditions: concentration: 1 μM, replicates: in singlicate, n = 1
CSNK1E = conditions: concentration: 1 μM, replicates: in singlicate; n = 1
CSNK1G1 = conditions: concentration: 1 μM, replicates: in singlicate, n = 1
CSNK1G2 = conditions: concentration: 1 μM, replicates: in singlicate, n = 1
CSNK1G3 = conditions: concentration: 1 μM, replicates: in singlicate, n = 1
CSNK2A1 = conditions: n = 1
CSNK2A2 = conditions: n = 1
CTK = tested on: T1, CTK; conditions: concentration: 1 μM, replicates: in singlicate, n = 1
T1 construct: gene MATK

[1] = concentration: 1 μM, replicates: in singlicate
[2] = concentration: 1 μM, replicates: in singlicate, 1 µM
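Note: KINOMEscan kinase panel screen.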

Row | Compound | %Inh (CSNK1A1L) | %Inh (CSNK1A1) | %Inh (CSNK1D) | %Inh (CSNK1E) | %Inh (CSNK1G1) | %Inh (CSNK1G2) | %Inh (CSNK1G3) | %Inh (CSNK2A1; [1]) | %Inh (CSNK2A2; [1]) | %Inh (CTK) | %Inh (CSNK2A1; 1 µM) | %Inh (CSNK2A2; 1 µM) | %Inh (CSNK1D; 1 µM) | %Inh (CSNK1G1; 1 µM) | %Inh (CSNK1G2; 1 µM) | %Inh (CSNK1G3; 1 µM) | %Inh (CSNK2A1; [2]) | %Inh (CSNK2A2; [2]) | %Inh (CTK; 1 µM)
1 | COc1ccc(Nc2nccc(N3CCC(NC(=O)Nc4cc(C)ccc4C)C3)n2)cc1 (stereo not shown) [GSK1379741] | 2% | 0% | 0% | 12% | 0% | 0% | 14% | 0% | 0% | 0% | – | – | – | – | – | – | – | – | –
2 | Nc1nc(-c2ccc3c(N)n[nH]c3c2)cc(N2CCCC2)n1 [GSK2227430] | 0% | 0% | 0% | 25% | 0% | 0% | 19% | 0% | 4% | 0% | – | – | – | – | – | – | – | – | –
3 | Cc1ccc(C(=O)NCC(N)=O)cc1-n1c(C)cc(OCc2ccc(F)cc2F)c(Br)c1=O | 26% | 25% | 19% | 0% | 22% | 10% | 8% | 0% | 0% | 0% | – | – | – | – | – | – | – | – | –
4 | Cc1cccc(-c2nc(Nc3ccc4ncsc4c3)c3ccccc3n2)n1 [GW867588] | 0% | 0% | 0% | 6% | 0% | 0% | 0% | 0% | 18% | 0% | – | – | – | – | – | – | – | – | –
5 | CN1c2ccc(NCc3ccc(F)cc3)cc2-c2c(cnn2C)S1(=O)=O | 0% | 0% | 2% | 3% | 0% | 0% | 0% | 0% | 0% | 0% | – | – | – | – | – | – | – | – | –
6 | CN(C(=O)c1ccc(-c2cc(-c3c[nH]nc3-c3ccccn3)ccn2)cc1)C1CCOCC1 [GW810083] | 8% | 37% | 29% | 42% | 5% | 0% | 0% | 0% | 0% | 5% | – | – | – | – | – | – | – | – | –
7 | [2H]C([2H])(c1cccc(C(F)(F)F)c1C)n1ccn2c(=O)nc(N3CCOCC3)cc12 [GSK2336394] | 16% | 0% | 19% | 12% | 9% | 0% | 19% | 0% | 0% | 0% | – | – | – | – | – | – | – | – | –
8 | COc1ccc(Nc2nccc(N3CCC(NC(=O)Nc4cccc(C(C)=O)c4)C3)n2)cc1 (stereo not shown) [GSK1379731] | 4% | 0% | 0% | 39% | 0% | 0% | 0% | 0% | 0% | 0% | – | – | – | – | – | – | – | – | –
9 | Cc1ccc(NC(=O)c2ccnc(N3CCN(C)CC3)c2)cc1-c1ccc(C(=O)NCC2CC2)cc1 [GW775604] | 0% | 0% | 0% | 24% | 0% | 0% | 0% | 0% | 7% | 0% | – | – | – | – | – | – | – | – | –
10 | Cc1cccc(-c2nc(-c3ccc(S(C)(=O)=O)cc3)sc2-c2ccncc2)c1 | 9% | 18% | 16% | 36% | 0% | 20% | 0% | 0% | 14% | 0% | – | – | – | – | – | – | – | – | –
11 | COc1cc(Nc2nccc(N3CCC(NC(=O)c4cccc(NC(C)=O)c4)C3)n2)cc(OC)c1OC (stereo not shown) [GSK1379754] | 4% | 6% | 0% | 0% | 4% | 0% | 8% | 17% | 65% | 0% | – | – | – | – | – | – | – | – | –
12 | Cc1c2ccc(N(C)c3ccnc(Nc4cccc(S(N)(=O)=O)c4)n3)cc2nn1Cc1ccccc1.Cl.Cl [GW787226] | 0% | 15% | 0% | 0% | 0% | 0% | 0% | 0% | 1% | 26% | – | – | – | – | – | – | – | – | –
13 | Cc1nnc(-c2ccc3occ(-c4ccc(C(C)O)cc4)c3c2)o1 (stereo not shown) | 0% | 14% | 0% | 7% | 0% | 9% | 0% | 25% | 53% | 0% | – | – | – | – | – | – | – | – | –
14 | COCCNC(=O)c1ccc(-c2cc(C(=O)NC3CC3)cc(F)c2C)cc1 [GW868318] | 5% | 9% | 1% | 31% | 0% | 4% | 8% | 0% | 9% | 11% | – | – | – | – | – | – | – | – | –
15 | CC(C)Oc1ccc2c(-c3ccnc(Nc4ccc(N5CCN(C)CC5)cc4)n3)cnn2n1 [GW696155] | 0% | 46% | 37% | 28% | 28% | 0% | 19% | 94.6% | 98.9% | 0% | – | – | – | – | – | – | – | – | –
16 | COc1ccc(CNC(=O)NC2CCN(c3ccnc(Nc4ccc(OC)cc4)n3)C2)cc1 (stereo not shown) [GSK1379727] | 5% | 0% | 0% | 8% | 0% | 0% | 8% | 7% | 0% | 0% | – | – | – | – | – | – | – | – | –

Row | Compound | %Inh (CSNK1A1L) | %Inh (CSNK1A1) | %Inh (CSNK1D) | %Inh (CSNK1E) | %Inh (CSNK1G1) | %Inh (CSNK1G2) | %Inh (CSNK1G3) | %Inh (CSNK2A1; [1]) | %Inh (CSNK2A2; [1]) | %Inh (CTK) | %Inh (CSNK2A1; 1 µM) | %Inh (CSNK2A2; 1 µM) | %Inh (CSNK1D; 1 µM) | %Inh (CSNK1G1; 1 µM) | %Inh (CSNK1G2; 1 µM) | %Inh (CSNK1G3; 1 µM) | %Inh (CSNK2A1; [2]) | %Inh (CSNK2A2; [2]) | %Inh (CTK; 1 µM)
17 | COc1cc2ncn(-c3cc(OCc4sccc4Cl)c(C(N)=O)s3)c2cc1OC [GSK448459] | 6% | 0% | 16% | 28% | 4% | 0% | 13% | 25% | 34% | 0% | – | – | – | – | – | – | – | – | –
18 | O=C1NC(=O)C(N2CCc3ccccc32)=C1c1cccc(Cl)c1 [SB-408010] | 0% | 19% | 0% | 0% | 5% | 0% | 0% | 0% | 13% | 53% | – | – | – | – | – | – | – | – | –
19 | N#Cc1ccc(-c2cc(-c3c[nH]nc3-c3ccccn3)ccn2)cc1 [GW693028] | 12% | 19% | 62% | 32% | 8% | 0% | 8% | 0% | 5% | 0% | – | – | – | – | – | – | – | – | –
20 | O=c1cc(N2CCOCC2)nc2n(Cc3cccc(Cl)c3Cl)c(C3CC3)nn12 [GSK2358994] | 0% | 0% | 7% | 11% | 0% | 5% | 23% | – | – | 0% | 16% | 0% | – | – | – | – | – | – | –
21 | Cl.Cl.Cl.Fc1ccc(-c2ncn(C3CCNCC3)c2-c2ccnc(Nc3ccccc3)n2)cc1 [SB-238039] | 98.9% | 97.7% | – | 99.9% | – | – | – | – | – | – | – | – | 95.2% and 93.4% | 78% and 75% | 99.5% and 98.9% | 99.2% and 96.6% | 0% and 19% | 0% and 25% | 40% and 1%
22 | N#Cc1c(N2CCOCC2)sc(-c2ccn[nH]2)c1-c1ccc(Cl)cc1 | 0% | 17% | 0% | 15% | 0% | 0% | 10% | 34% | 14% | 3% | – | – | – | – | – | – | – | – | –
23 | Cl.Nc1ncnc2occ(-c3ccc(NC(=O)Nc4cc(C(F)(F)F)ccc4F)cc3)c12 [SB-707548] | 11% | 10% | 32% | 25% | 16% | 0% | 32% | 0% | 0% | 4% | – | – | – | – | – | – | – | – | –
24 | COc1ccc(COc2cc(-n3cnc4ccccc43)sc2C(N)=O)cc1 [GSK1024304] | 13% | 0% | 0% | 30% | 11% | 5% | 22% | 4% | 13% | 0% | – | – | – | – | – | – | – | – | –
25 | CN1c2ccc(CNc3ccc(F)cc3)cc2-c2c(cnn2C)S1(=O)=O | 0% | 1% | 0% | 0% | 0% | 0% | 0% | 0% | 0% | 0% | – | – | – | – | – | – | – | – | –
26 | NS(=O)(=O)c1cccc(-c2ccc3nccc(-c4cccc(S(N)(=O)=O)c4)c3c2)c1 [GW867253] | 0% | 0% | 0% | 12% | 0% | 0% | 0% | 0% | 22% | 31% | – | – | – | – | – | – | – | – | –
27 | Nc1nccc(-c2c(-c3ccc(F)cc3)ncn2C2CCN(CC(F)(F)F)CC2)n1 [SB-236560] | 2% | 92.7% | 86% | 96.6% | 0% | 1% | 0% | 0% | 0% | 7% | – | – | – | – | – | – | – | – | –
28 | CNc1ncnc2[nH]ncc12 [SKF-18355] | 0% | 14% | 0% | 32% | 0% | 0% | 11% | 0% | 3% | 18% | – | – | – | – | – | – | – | – | –
29 | O=C(NCCNc1ccnc(Nc2ccc(F)cc2)n1)c1cc2ccccc2s1 [GSK1379874] | 9% | 0% | 0% | 37% | 0% | 0% | 21% | 7% | 19% | 52% | – | – | – | – | – | – | – | – | –
30 | O=C(NOCC1CC1)c1ccc(F)c(F)c1Nc1ccc(I)cc1Cl | 0% | 3% | 0% | 3% | 0% | 0% | 0% | 0% | 18% | 0% | – | – | – | – | – | – | – | – | –
31 | NS(=O)(=O)CCc1cccc(Nc2nccc(-c3c(-c4cccc(NC(=O)c5c(F)cccc5F)c4)nn4ccccc34)n2)c1 [GSK336735] | 7% | 0% | 33% | 90.4% | 14% | 5% | 19% | 9% | 9% | 0% | – | – | – | – | – | – | – | – | –

Source: PMC5540273 (PLoS ONE, 2017)
